Results: article PMC11006913

molecular target: PITX2 (Homo sapiens, UniProt Q99697 72-157); assay: PBM; 200 nM protein, PBS; settings: dsDNA, one strand shown

Sequence	binding signal
ATTAGGCC	10 upbm affinity estimate (log intensity, higher = more binding, comparable within an allelic series)
CGCCTGTC	8.14 upbm affinity estimate (log intensity, higher = more binding, comparable within an allelic series)
CCTTCCAC	8.11 upbm affinity estimate (log intensity, higher = more binding, comparable within an allelic series)
ACCGTTGC	8.17 upbm affinity estimate (log intensity, higher = more binding, comparable within an allelic series)
AAATCTCC	10.8 upbm affinity estimate (log intensity, higher = more binding, comparable within an allelic series)
ACGTCTCC	7.95 upbm affinity estimate (log intensity, higher = more binding, comparable within an allelic series)
CTGTCGAC	7.99 upbm affinity estimate (log intensity, higher = more binding, comparable within an allelic series)
AAGCTGAA	9.66 upbm affinity estimate (log intensity, higher = more binding, comparable within an allelic series)
AGGATTTA	12.4 upbm affinity estimate (log intensity, higher = more binding, comparable within an allelic series)
ACCACCGT	8.12 upbm affinity estimate (log intensity, higher = more binding, comparable within an allelic series)
ACACCAGC	8.12 upbm affinity estimate (log intensity, higher = more binding, comparable within an allelic series)
CGGAATCC	10.1 upbm affinity estimate (log intensity, higher = more binding, comparable within an allelic series)
CGGGCACA	8 upbm affinity estimate (log intensity, higher = more binding, comparable within an allelic series)
CACTAGTG	8.21 upbm affinity estimate (log intensity, higher = more binding, comparable within an allelic series)
AATCCAAT	10.9 upbm affinity estimate (log intensity, higher = more binding, comparable within an allelic series)
CGAGCGTC	7.93 upbm affinity estimate (log intensity, higher = more binding, comparable within an allelic series)
ATCTAATG	9.77 upbm affinity estimate (log intensity, higher = more binding, comparable within an allelic series)
GAACACGA	8.02 upbm affinity estimate (log intensity, higher = more binding, comparable within an allelic series)
CCTACCAG	8.01 upbm affinity estimate (log intensity, higher = more binding, comparable within an allelic series)
CAACCATC	8.24 upbm affinity estimate (log intensity, higher = more binding, comparable within an allelic series)

Sequence	binding signal
CCTCAACG	7.97 upbm affinity estimate (log intensity, higher = more binding, comparable within an allelic series)
ACAGGGTG	7.94 upbm affinity estimate (log intensity, higher = more binding, comparable within an allelic series)
TGGTCGAA	7.84 upbm affinity estimate (log intensity, higher = more binding, comparable within an allelic series)
CGCCAGCA	8 upbm affinity estimate (log intensity, higher = more binding, comparable within an allelic series)
GACGGTGA	8.15 upbm affinity estimate (log intensity, higher = more binding, comparable within an allelic series)
CATGTTCG	8.09 upbm affinity estimate (log intensity, higher = more binding, comparable within an allelic series)
GGCTTAAA	12.3 upbm affinity estimate (log intensity, higher = more binding, comparable within an allelic series)
ACTGGTGC	7.7 upbm affinity estimate (log intensity, higher = more binding, comparable within an allelic series)
CCGTACCC	7.91 upbm affinity estimate (log intensity, higher = more binding, comparable within an allelic series)
GGCATTAC	10.5 upbm affinity estimate (log intensity, higher = more binding, comparable within an allelic series)
AAGCTTAG	11.4 upbm affinity estimate (log intensity, higher = more binding, comparable within an allelic series)
GAGAGGCC	7.88 upbm affinity estimate (log intensity, higher = more binding, comparable within an allelic series)
AATTCCAC	9.99 upbm affinity estimate (log intensity, higher = more binding, comparable within an allelic series)
GGTATTAA	12.3 upbm affinity estimate (log intensity, higher = more binding, comparable within an allelic series)
ACTCTCGG	8.08 upbm affinity estimate (log intensity, higher = more binding, comparable within an allelic series)
CGTTGTCA	8.02 upbm affinity estimate (log intensity, higher = more binding, comparable within an allelic series)
ATACCTTA	9.97 upbm affinity estimate (log intensity, higher = more binding, comparable within an allelic series)
CACTCGCA	8.08 upbm affinity estimate (log intensity, higher = more binding, comparable within an allelic series)
GCAGTCGC	7.82 upbm affinity estimate (log intensity, higher = more binding, comparable within an allelic series)
TAAGCTTA	12.3 upbm affinity estimate (log intensity, higher = more binding, comparable within an allelic series)
